# TEAD-YAP inh: TEAD-YAP interaction inhibition; hit rate 1.4% among 640,000; inhibition, % at 9.12 µM; HEK-TIYL cells, TEAD-Gal4/YAP UAS-luciferase luminescence; AID 1259422; in the data active = inhibition above about 32%;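 note: 0% = median of test compound wells and 100% = reference inhibitor wells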
# GPR151 activ: human GPR151 activation | Q8TDV0 | PathHunter beta-arrestin GPR151 cells, luminescence | activation, % at 11.2 µM | hit rate 1% among 650,000; in the data active = activation above about 4.9%;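 note: 0% = median of compound wells and 100% = cells with positive control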
# FBW7 act: human FBW7 E3 ligase activation, primary screen; Q969H0; AlphaScreen FBW7–phospho-cyclin E peptide binding, activator screen; normalized activity (activation), % at 26.1 µM; hit rate 0.13% among 650,000; in the data active = normalized activity above about 1.9%;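 note: purified mutant Fbw7 with reduced substrate affinity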
# MITF primary: inhibitors of human MITF; AlphaScreen MITF homodimerization, bead proximity signal; inhibition, % at 2.6 µM; hit rate 0.91% among 650,000; in the data active = inhibition above about 50%;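 note: 0% = vehicle wells with protein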
# Target sequence (O75030 whole entry, looked up): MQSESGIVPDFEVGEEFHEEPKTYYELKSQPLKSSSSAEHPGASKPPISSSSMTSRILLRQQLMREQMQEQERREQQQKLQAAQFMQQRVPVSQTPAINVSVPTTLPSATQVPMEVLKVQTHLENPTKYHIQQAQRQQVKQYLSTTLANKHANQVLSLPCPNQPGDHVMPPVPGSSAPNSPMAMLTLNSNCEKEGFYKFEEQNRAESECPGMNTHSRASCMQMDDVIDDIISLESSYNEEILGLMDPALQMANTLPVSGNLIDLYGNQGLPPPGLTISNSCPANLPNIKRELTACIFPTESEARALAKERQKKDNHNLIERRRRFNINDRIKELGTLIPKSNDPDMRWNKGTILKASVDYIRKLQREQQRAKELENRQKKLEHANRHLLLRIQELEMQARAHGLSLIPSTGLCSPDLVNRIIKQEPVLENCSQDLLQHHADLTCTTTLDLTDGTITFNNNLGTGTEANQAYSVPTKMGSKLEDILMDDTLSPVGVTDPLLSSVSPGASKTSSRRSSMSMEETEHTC
# GPR151 confirm: human GPR151 activation, confirmation screen; shares compounds with GPR151 activ; GPR151 PathHunter beta-arrestin cells, luminescence, 90 min; % of EA-reagent control over plate median; activation, % at 11.2 µM; 6,700 tested, under 10 active;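 active = mean percent activation across replicates above the confirmation screen cutoff of 4.91%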
# GPR119 ag: activates human GPR119 in a GPR151 counter-screen. GPR119 PathHunter beta-arrestin cells, luminescence, 90 min; 0 = compound-well median, 100 = enzyme-acceptor control. hit rate 0.3% among 6,700. activation, % at 11.2 µM. shares compounds with GPR151 activ;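 active = mean percent activation in the counterscreen above 29.09%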;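 note: counterscreen on off-target GPR119 to flag nonselective hits from the GPR151 activator screen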
# * marks the source's active call; other numbers are inactive results; · = not tested or not shown. Most compounds without a hit are left out; they make up all but 3.4% or so of the library.
SMILES,TEAD-YAP inh,GPR151 activ,FBW7 act,MITF primary,GPR151 confirm,GPR119 ag
COc1ccc(C(=O)N2CCN(CC3CC=CCC3)CC2)cc1OC (centres undefined),-8.2,-1.3,0.0,32.2,·,·
CCOC(=O)C1=C(C)N=C2SCC(=O)N2C1c1cccc2ccccc12 (centres undefined),-4.9,7.6*,0.8,-10.1,-1.0,-6.0
CC/C(C)=N/n1c(-c2ccc3c(c2)NC(=O)CO3)csc1=Nc1ccc(C)cc1,0.3,-0.3,-0.3,4.0,·,·
COc1cc(NC(=O)CN(C)S(=O)(=O)c2ccc3ccccc3c2)c(OC)cc1Cl,-1.7,5.8*,0.1,0.4,-1.4,-15.7
Cc1nc2cc(-c3ccc(Cl)cc3)nn2c(C)c1CCC(=O)Nc1cccnc1,3.0,0.7,0.0,5.8,·,·
Cc1nc(N2CCC(C(=O)N(C)CC3COCCO3)CC2)nc2ccccc12 (centres undefined),-3.2,0.5,-0.1,-10.8,·,·
Cc1ccc2ncc(C(=O)Nc3cc(C)on3)c(=O)n2c1,-20.2,8.2*,-0.3,8.5,-0.3,-3.0
Cc1ccc(NC(=O)CN(C)S(=O)(=O)c2ccc3c(c2)CCC(=O)N3)cc1Cl,5.1,0.2,0.3,14.8,·,·
COCCCNCCCCOc1ccc(Cl)c(Cl)c1,-6.9,0.4,0.0,11.0,·,·
Nc1c(C(=O)Nc2cccc(Cl)c2)sc(=S)n1Cc1ccccc1,10.6,0.8,0.0,17.9,·,·
O=C(Nc1cc2ccccc2cc1NC(=O)c1ccc(S(=O)(=O)N2CCOCC2)cc1)c1ccc(S(=O)(=O)N2CCOCC2)cc1,-1.8,-0.2,-0.1,1.1,·,·
CC(C)CCNC(=O)C1CC(=O)N(C2CCCCCC2)C1 (centres undefined),0.2,10.3*,0.0,0.6,0.3,2.0
S=C1NC2(CCCCC2)NN1c1ccccc1,3.9,6.6*,0.0,13.1,-0.2,-9.7
C/C(=N\NC(=O)CNC(=O)c1ccc(Cl)cc1)c1cc2c3c(cccc3c1)CC2,-2.0,-0.7,-0.1,-7.1,·,·
O=C1NC(=O)c2cc(NC(=O)C3CC3)ccc21,-2.2,5.2*,-0.1,4.3,0.2,5.5
O=C(CCC1(Cc2ccco2)CCC(=O)N1)NCc1cnn(-c2ccccc2)n1 (centres undefined),0.5,0.3,-0.1,-2.0,·,·
COc1ccc(C2C(C(=O)N(C)CCc3ccccn3)c3ccccc3C(=O)N2Cc2ccc(F)cc2)cc1 (centres undefined),8.9,-0.1,0.0,-3.0,·,·
CC[n+]1ccccc1/C=C/N(C(C)=O)c1ccccc1,-9.2,-0.2,0.5,10.2,·,·
CC(C)CNC(=O)C(=O)NCC1OCCN1S(=O)(=O)c1ccc([N+](=O)[O-])cc1 (centres undefined),-6.2,1.1,0.0,-9.8,·,·
COc1ccccc1-c1coc2cc(OC(=O)C(C)(C)C)ccc2c1=O,8.3,6.9*,0.4,16.6,1.4,-2.9
Cc1cccc(CS(=O)(=O)CC2Nc3ccc(C(=O)N4CCN(c5cccc(C(F)(F)F)c5)CC4)cc3NC2=O)c1 (centres undefined),0.9,5.2*,0.3,12.8,0.1,2.5
COc1ccc(C(=O)Nc2ccc3c(c2)C(=O)N(C2CCCCC2)C3=O)cc1,-0.7,5.5*,-0.1,-0.4,0.4,27.9
Cc1cc(OCCCNCCN(C)C)ccc1[N+](=O)[O-],-5.7,5.4*,-0.2,-3.5,-0.3,-10.5
O=C(O)CC1(CC(=O)Nc2cscc2S(=O)(=O)c2ccccc2)CCCCC1,-1.7,1.7,-0.1,11.2,·,·
O=C(Nc1nc(-c2ccccc2)cs1)c1ccc(Cl)s1,-27.6,1.5,-0.1,-10.0,·,·
SMILES,TEAD-YAP inh,GPR151 activ,FBW7 act,MITF primary,GPR151 confirm,GPR119 ag
Cc1sc2nc(C(C)C)n3c(SCC(=O)NNC(=O)C(C)C)nnc3c2c1C,3.4,7.4*,0.1,6.3,0.6,7.6
CCn1nc(C(=O)N(CC2CCCO2)c2nc3ccc(C)cc3s2)cc1C (centres undefined),-19.1,2.2,0.0,9.6,·,·
CCOC(=O)c1ccc2c(c1)C(=O)N(c1ccc(Cl)cc1Cl)C2=O,-10.0,0.3,0.1,15.3,·,·
CCOC(=O)c1c(NC(=O)c2cccs2)sc(C(=O)Nc2ccc(OC)cc2OC)c1C,-4.2,5.2*,0.0,-0.7,0.9,3.7
CCc1nnc(/N=C/c2c(C)[nH]n(-c3ccc(F)cc3)c2=O)s1,-10.6,0.7,-0.1,2.8,·,·
Cc1nc(SCC(=O)c2cccs2)c2c(C)c(C)sc2n1,-10.9,0.9,0.2,6.0,·,·
Cc1nc2ccc(Br)cc2c(Cl)c1CCC(=O)O,6.0,8.9*,0.0,0.7,0.8,13.4
Clc1cccc(OCCn2cncn2)c1,-6.0,-0.6,-0.1,-5.5,·,·
CC(C)Oc1ccc(C2CC(=O)NC(=O)C2)cc1,0.4,6.7*,0.6,23.8,-0.3,13.0
Cc1cc(SCC(=O)NC(C)(C#N)C2CC2)nc2ccccc12 (centres undefined),-1.9,1.9,0.1,-9.3,·,·
CCOc1ccc(/C=C2\SC(=S)N(CC(=O)Nc3ccc(O)cc3)C2=O)cc1,0.4,5.7*,0.0,1.9,1.9,6.2
Cc1ccc([N+](=O)[O-])c(OCCOCCN2CCc3ccccc3C2)c1,10.9,5.7*,0.3,-2.4,1.0,-3.6
O=C(NC1(C(F)(F)F)N=C2SCCN2C1=O)c1cccc(C(F)(F)F)c1 (centres undefined),5.7,-1.5,0.0,11.0,·,·
O=C(N/N=C/c1ccc(F)cc1)c1ccccc1[N+](=O)[O-],3.7,7.0*,-0.1,8.2,-0.6,-7.8
CCOC(=O)/C(=C\c1ccco1)NC(=O)c1ccccc1I,9.1,12.3*,0.0,10.8,-0.2,5.6
COc1ccc2o/c(=N\NC(=O)c3ccccc3Nc3ccccc3)c(C(N)=O)cc2c1,13.0,21.7*,0.1,-10.8,-0.9,-14.0
COc1cc(NC(=O)CS(=O)(=O)c2ccc(C)cc2)cc(OC)c1OC,2.5,6.0*,0.2,12.5,-0.2,-9.0
Cc1nccn1CCNC(=O)c1ccc(F)c(F)c1,7.6,9.9*,0.1,-5.0,-0.4,-9.4
COc1cc(Cl)c(C)cc1NC(=O)c1sc2ncnc(N3CCN(c4ccccn4)CC3)c2c1C,-1.0,-0.3,0.7,12.0,·,·
CCCCC(CC)C(=O)Nc1ccc(S(=O)(=O)NC(C)(C)C)cc1 (centres undefined),-2.4,0.0,0.7,20.7,·,·
CCCCC[C@H]1O[C@H]1C/C=C\C/C=C\C/C=C\CCCC(=O)O,·,-2.0,·,-3.1,·,·
CCCNCC(O)COC(c1ccccc1)c1ccccc1 (centres undefined),-0.9,0.7,-0.3,16.9,·,·
O=C(COC(=O)C1CCC(=O)N1)Nc1nc2ccccc2s1 (centres undefined),-4.2,6.0*,0.0,6.7,0.2,-1.4
CC(C)(C)c1csc2ncc(C(=O)NCc3cccs3)c(=O)n12,-0.6,5.2*,-0.1,1.1,-0.1,-0.6
O=C(Cn1cc(NC(=O)COc2ccccc2)cn1)NCCn1ccc2ccccc21,3.4,1.3,-0.2,5.7,·,·

# Screens as filed in PubChem.
